# Experimental data as given in PubChem BioAssay.
# Molecular target: Streptavidin (Streptomyces avidinii) (UniProt P22629)
# Test: streptavidin binders on small-molecule microarray, primary screen, artefact control for SMM compound annotation, biophysical, 635/667 nm fluorescence (AID 1147);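 note: signal reflects streptavidin binding to arrayed compounds as a control protein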
# Conditions: streptavidin binding, higher = more signal
# Chain of Streptavidin (Streptomyces avidinii) (P22629 whole entry, looked up): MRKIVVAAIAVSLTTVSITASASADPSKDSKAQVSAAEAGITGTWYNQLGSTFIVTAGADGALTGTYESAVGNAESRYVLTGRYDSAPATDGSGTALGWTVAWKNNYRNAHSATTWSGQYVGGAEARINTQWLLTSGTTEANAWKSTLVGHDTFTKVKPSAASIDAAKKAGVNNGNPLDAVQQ
row,SMILES,composite z-score
1,C[N+](C)(C)CCCCNC(=O)[C@H]1C[C@H]2C(=O)N[C@@H](Cc3ccccc3)C(=O)N2[C@H]1c1ccc(O)cc1,-0.455
2,[N-]=[N+]=NCc1ccccc1C[C@]1(C(=O)N2CCOCC2)N=C(c2ccc(OCCCO)cc2)O[C@H]1c1ccccc1N=[N+]=[N-],0.808
3,CC(=O)NCCCC[C@@H]1NC(=O)[C@@H]2C[C@H](C(=O)NCCCCN(C)C)[C@H](c3cccc(OCCO)c3)N2C1=O,-0.451
4,COc1ccc(C(O)C2C=CC3C(=O)N(c4ccccc4)C(=O)C3N2Nc2ccc(C(C)C)cc2)cc1OCc1ccccc1 (stereo not drawn),1.89
5,[N-]=[N+]=Nc1ccccc1[C@H]1OC(c2ccc(OCCCO)cc2)=N[C@@]1(Cc1ccccc1)C(=O)O,0.365
6,O=C(NCc1ccccc1)[C@@]1(Cc2ccccc2)N=C(c2ccc(OCCCO)cc2)O[C@H]1c1ccccc1,1.15
7,CCOC1=C2C(CN(S(=O)(=O)c3ccc(C)cc3)C2c2ccc(C)cc2)C2C(=O)N(c3ccccc3)C(=O)C2C1 (stereo not drawn),0.963
8,CCOC(=O)C[C@H]1[C@H](OC(=O)c2ccc(C(=O)c3ccccc3)cc2)[C@@H](NC(=O)c2ccc(-c3ccccc3)cc2)c2cc(OCCCO)ccc2N1C(=O)c1ccccc1,1.11
9,COCCOC(=O)N1C(=O)[C@@]2(c3cc(C#Cc4ccc(OC)cc4)ccc31)[C@H](c1ccc(O)cc1)N1[C@H](c3ccccc3)[C@H](c3ccccc3)OC(=O)[C@H]1[C@@H]2C(=O)NC[C@H](O)c1ccccc1,0.452
10,COc1ccc(C(=O)O[C@H]2CC[C@]3(C)C4=C(CCC3C2(C)C)[C@]2(C)CC[C@H]([C@H](C)CCCC(C)C)[C@@]2(C)CC4)cc1 (stereo partly drawn),0.25
11,COc1ccc(C(=O)Nc2ccc(CN3C(=O)[C@@]4(O[C@@H](CCn5cc([C@H](O)c6ccccc6)nn5)[C@H]([Si](C)(C)c5ccc(OC)cc5)[C@H]4C)c4ccccc43)cc2)cc1,0.865
12,O=C1c2ccccc2[C@@]2(Cc3ccccc3N(CCN3CCOCC3)C2=O)[C@H](c2ccc(CO)cc2)N1Cc1ccccc1,-0.383
13,CC[C@@H]1C=C(C(=O)O)[C@H](c2ccco2)N1S(=O)(=O)c1ccc(C)cc1,0.402
14,O=C1OCCC/C=C\[C@H]2OC34C=CCN(CCN5CCOCC5)C(=O)[C@H]3N(CCCO)C(=O)[C@@H]4C12 (stereo partly drawn),-0.388
15,COC(=O)[C@@]1(Cc2ccccc2)[C@H]2c3cc(C(=O)N4CCCC4)n(Cc4nc5ccccc5[nH]4)c3C[C@H]2CN1C(=O)c1ccccc1,1.51
16,CC(C)c1ccc(NN2C(C(O)C(c3ccccc3)c3ccccc3)C=CC3C(=O)N(c4ccccc4)C(=O)C32)cc1 (stereo not drawn),1.3
17,C#CCN(Cc1ccccc1Br)C(/C=C/c1ccccc1)CO (stereo not drawn),-0.175
18,O=C1C2C=CC(C(O)c3c(F)cccc3Cl)N(Nc3ccccc3)C2C(=O)N1c1ccccc1 (stereo not drawn),1.1
19,NC(=O)[C@@H]1[C@H]2C(=O)O[C@H](c3ccccc3)[C@H](c3ccccc3)N2[C@H](c2ccc(O)cc2)[C@@]12C(=O)Nc1ccc(C#CC3(O)CCCCCC3)cc12,-1.08
20,CCOC(=O)C[C@H]1[C@H](OC(=O)Cc2ccc3c(c2)OCO3)[C@@H](NC(=O)c2ccc3ccccc3c2)c2cc(OCCCO)ccc2N1C(=O)c1ccccc1,0.397
21,CN(C)C(=O)[C@]1(Cc2ccccc2N=[N+]=[N-])N=C(c2ccc(OCCCO)cc2)O[C@@H]1c1ccccc1,1.4
22,COC(=O)c1c(CC[C@@H](CO)NC(=O)N[C@@H](C)Cn2cc(C3(O)CCCCC3)nn2)oc(C(C)=O)c1C(=O)OC,0.533
23,O=C1C2C=CC(C(O)c3ccc(F)cc3)N(Nc3ccccc3F)C2C(=O)N1c1ccccc1 (stereo not drawn),0.59
24,O=C(c1ccccc1)N1Cc2ccccc2[C@@H]2OC(c3ccc(OCCCO)cc3)=N[C@]2(Cc2ccccc2)C1=O,0.215
25,C=C(COC)/C(=C/C[C@H](OC(=O)c1ccncc1)c1ccc(OCCO)cc1)c1cnc2ccccc2c1,1.73
26,COCCOC(=O)N1C(=O)[C@@]2(c3cc(C#CCNC(N)=O)ccc31)[C@H](C(=O)NC[C@H](O)c1ccccc1)[C@H]1C(=O)O[C@H](c3ccccc3)[C@H](c3ccccc3)N1[C@@H]2c1ccccc1OCCO,-0.198
27,COc1ccc([C@H]2C[C@H]3C(Br)=C[C@@H]2C(=O)[C@]32CO2)cc1,0.256
28,C=CCOC(=O)[C@@H]1[C@H]2C(=O)O[C@H](c3ccccc3)[C@H](c3ccccc3)N2[C@H](c2ccc(OCCOC(=O)[C@@H]3C[C@@H]4C(=O)N[C@@H](Cc5ccccc5)C(=O)N4[C@@H]3c3ccc(O)cc3)cc2)[C@@]12C(=O)Nc1ccc(I)cc12,0.122
